Results reported in PubChem BioAssay AID1851 (National Center for Advancing Translational Sciences (NCATS), 2009).
Hit rate of the full screen: of about 16,000 compounds, about 5,700 (36%) were called active. Not shown: some 24% with an inconclusive outcome. This is one part of the list. Unmarked numbers belong to inactive results. Calls come from the whole dose curve; as a rule, active = well fitted curve in the direction sought with a large enough effect; inconclusive = small, poorly fitted or top-dose-only effect, or effect the other way; inactive = no such curve, though single readings can be large or run the other way.

Each compound was assayed against Cytochrome P450 1A2 (Homo sapiens) (UniProt P05177) (assay: Cytochrome panel assay with activity outcomes). Details: recombinant CYP, pro-luciferin dealkylation, luminescence, p450-cyp1a2; series mostly up to 57.1 µM.
% is set by controls: 0 for no effect and ±100 for the full control effect.

Cytochrome P450 1A2 (Homo sapiens), sequence (P05177 whole entry, looked up): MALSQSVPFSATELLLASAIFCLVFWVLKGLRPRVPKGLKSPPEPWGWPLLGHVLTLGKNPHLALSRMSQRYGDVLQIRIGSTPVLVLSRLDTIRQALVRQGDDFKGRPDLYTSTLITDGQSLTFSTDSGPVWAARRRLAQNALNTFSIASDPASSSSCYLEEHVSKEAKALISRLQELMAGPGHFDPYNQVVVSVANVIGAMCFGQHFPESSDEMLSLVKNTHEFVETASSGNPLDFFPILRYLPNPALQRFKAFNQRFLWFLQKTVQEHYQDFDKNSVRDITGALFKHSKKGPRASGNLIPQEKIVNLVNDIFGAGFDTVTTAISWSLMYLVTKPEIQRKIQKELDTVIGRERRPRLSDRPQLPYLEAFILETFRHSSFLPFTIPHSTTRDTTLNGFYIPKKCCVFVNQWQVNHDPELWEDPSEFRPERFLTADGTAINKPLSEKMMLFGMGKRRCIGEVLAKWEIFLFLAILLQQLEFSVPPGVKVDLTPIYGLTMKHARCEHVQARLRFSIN

Structure (SMILES)	AC50	activity, negative = inhibition
Cc1cc(C(C)(C)C)cc(CNC2CCCCC2)c1O	3.16 µM (active)	
NC1CCN(c2cccc(Cl)n2)CC1	15.8 µM (active)	
Cc1ccc(S(=O)(=O)N(CC(=O)N/N=C/c2ccc(F)cc2)c2cccc3cccnc23)cc1	inactive	
CCOC(=O)COc1c(OC)cc(Cl)cc1C1Nc2ccccc2C(=O)N1c1cccc(C)c1 (stereo not drawn)	inactive	
CC(C)CN=C(N)N=C(N)N		-9.85% [at 11.4 µM]
NC[C@@H]1O[C@H](C23CC4CC(CC(C4)C2)C3)Cc2c1ccc(O)c2O	inactive	
CCN1CNC(=S)N(c2cc(C)ccc2C)C1	inactive	
CC(=O)NCCNc1nc(-c2cccc(NS(C)(=O)=O)c2)nc2ccccc12	15.8 µM (active)	
CCN(CC)CCOC(=O)c1ccc(N)cc1	inactive	
O=C(Cn1c(C(F)(F)F)nc2ccccc21)c1ccc(F)cc1	inactive	
O=C(c1cnccn1)N1CCC[C@@]2(CCN(Cc3cc(C(F)(F)F)cc(C(F)(F)F)c3)C2)C1	inactive	
COc1ccc(C(C(=O)NC2CCCC2)N(C(=O)c2snc(-c3ccc(F)cc3)c2N)c2ccccc2)cc1 (stereo not drawn)	inactive	
Cc1ccc(C(=O)N2CCN(c3cc(=O)[nH]nc3-c3ccccc3)CC2)cc1	inactive	
COc1cccc(/C=N/NC(=O)C(=O)NCc2cccnc2)c1	inactive	
CCN(CC)CCCNC(=O)C1CCC(=O)N(c2ccc(OC)cc2)C1c1ccc(F)cc1 (stereo not drawn)	inactive	
C=C(C)c1cccc(C(C)(C)NC(=O)Nc2cc(C)ccc2OC)c1	11.2 µM (active)	
Cc1cccc(NC(=O)CSc2nc3nc(C)cc(C)c3c(=O)[nH]2)c1	2 µM (active)	
Cc1nc(-c2cccnc2)sc1C(=O)Nc1ccc(Cl)cc1	2.51 µM (active)	
O=C(N/N=C/c1cccc(C(F)(F)F)c1)C1CCN(c2ncc(C(F)(F)F)cc2Cl)CC1	inactive	
CCCC(=O)Nc1nnc(Cc2ccccc2)s1	12.6 µM (active)	
COc1cccc(-c2cncnc2NCc2cccs2)c1	1.26 µM (active)	
Cc1cc(NC(=O)CSc2n[nH]c(-c3cccs3)n2)no1	2.51 µM (active)	
C=C(C)COc1ccc(-c2n[nH]c(C)c2-c2ccc(OC)cc2)c(O)c1	14.1 µM (active)	
O=c1c2ccccc2nc2n1CCc1c-2[nH]c2ccccc12	0.316 µM (active)	
COc1ccc(C[C@@H]2c3cc(OC)c(OC)cc3CC[N@+]2(C)CCC(=O)OCCCCCOC(=O)CC[N@@+]2(C)CCc3cc(OC)c(OC)cc3[C@H]2Cc2ccc(OC)c(OC)c2)cc1OC	inactive	
CO[C@H]1C=CO[C@]2(C)Oc3c(C)c(O)c4c(O)c(c5c(c4c3C2=O)NC2(CCN(CC(C)C)CC2)N=5)=NC(=O)C(C)=CC=C[C@@H](C)[C@@H](O)[C@@H](C)[C@@H](O)[C@@H](C)[C@@H](OC(C)=O)[C@@H]1C		-11.4% [at 25.6 µM]
Cc1cc2ccccc2n1CCNC(=O)C1CCCC1	1 µM (active)	
CC(C)CN1CCCC2(CCN(C(=O)c3cnccn3)CC2)C1	inactive	
